The source of these data is PMC7862700, “An all-to-all approach to the identification of sequence-specific readers for epigenetic DNA modifications on cytosine”.

Experiment in all cases: DAPPL (digital affinity profiling via proximity ligation, sequencing); 10 mM Tris-HCl pH 7.5, 50 mM NaCl, 1 mM DTT, 4% glycerol, room temperature, 30 min; GST-TFs on glutathione beads, 16-mer random dsDNA library, 0.1% formaldehyde crosslink after washing; high values mean tight binding
For test [1], the target named is T1, FEV (Homo sapiens, UniProt Q99581 1-238).
T1 sequence: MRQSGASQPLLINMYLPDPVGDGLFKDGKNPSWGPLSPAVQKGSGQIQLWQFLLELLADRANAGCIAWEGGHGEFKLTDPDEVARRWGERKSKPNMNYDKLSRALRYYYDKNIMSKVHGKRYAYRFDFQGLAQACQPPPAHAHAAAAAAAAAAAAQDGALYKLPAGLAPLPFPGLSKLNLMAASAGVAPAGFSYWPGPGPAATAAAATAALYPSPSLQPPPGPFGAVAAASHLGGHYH
Particulars: protein: recombinant; tags: N-terminal GST; dsDNA, one strand shown. The procedure, abridged: (§1)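 In yeast, human transcription factors were expressed with a GST fusion, then pulled down on glutathione beads and given DNA barcodes. Pooled with a tag-only sample, they were exposed to 200 nmole of a 16-mer random double-stranded DNA library (Tris/NaCl/DTT/glycerol buffer, room temperature, 30 min), washed, crosslinked with 0.1% formaldehyde, proximity-ligated using BsaI/T4 ligase for 1 h at 37 °C, PCR-amplified and read on an Illumina NextSeq500. Each hexamer's frequency of reads for a factor, divided by the matching frequency for the tag-only sample, gives the binding signal.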

Test [2] has as its target ETV5 (Homo sapiens, UniProt P41161 1-510). As to conditions: protein: recombinant; tags: N-terminal GST; dsDNA, one strand shown. The procedure, abridged: as §1
Test [3] has as its target HSF1 (Homo sapiens, UniProt Q00613 1-529). Particulars: protein: recombinant; tags: N-terminal GST; chain copies: 3; dsDNA, one strand shown. The procedure, abridged:
as §1

The target of test [4] is T2, SPIC (Homo sapiens, UniProt Q8N5J4 1-248).
T2 sequence: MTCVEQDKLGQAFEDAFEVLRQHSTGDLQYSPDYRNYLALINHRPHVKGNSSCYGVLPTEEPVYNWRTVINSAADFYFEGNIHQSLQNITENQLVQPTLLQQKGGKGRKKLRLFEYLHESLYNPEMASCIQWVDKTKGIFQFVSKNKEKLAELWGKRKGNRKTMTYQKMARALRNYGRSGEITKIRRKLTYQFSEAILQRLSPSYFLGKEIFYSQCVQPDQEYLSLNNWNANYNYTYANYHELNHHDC
As to conditions: protein: recombinant; tags: N-terminal GST; dsDNA, one strand shown. The procedure, abridged: as §1

The target in test [5] is ELF4 (Homo sapiens, UniProt Q99607 1-663). As to conditions: protein: recombinant; tags: N-terminal GST; dsDNA, one strand shown. In short, it runs like this:
as §1

Test [6] deals with T3, ELK4 (Homo sapiens, UniProt P28324-2 1-405).
T3 sequence: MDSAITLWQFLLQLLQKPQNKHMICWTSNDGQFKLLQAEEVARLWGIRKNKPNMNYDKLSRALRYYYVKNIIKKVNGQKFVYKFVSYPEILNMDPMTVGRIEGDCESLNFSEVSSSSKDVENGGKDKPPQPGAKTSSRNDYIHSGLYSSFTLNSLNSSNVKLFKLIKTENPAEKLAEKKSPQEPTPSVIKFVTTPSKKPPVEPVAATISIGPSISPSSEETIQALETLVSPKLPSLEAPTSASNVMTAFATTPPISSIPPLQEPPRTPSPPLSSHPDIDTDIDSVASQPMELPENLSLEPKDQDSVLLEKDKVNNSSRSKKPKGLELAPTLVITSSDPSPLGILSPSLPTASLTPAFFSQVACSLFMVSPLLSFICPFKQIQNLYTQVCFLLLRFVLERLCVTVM
Particulars: protein: recombinant; tags: N-terminal GST; dsDNA, one strand shown. The procedure, abridged: as §1

Test [7] concerns the target T4, ETV2 (Homo sapiens, UniProt O00321 1-342).
T4 sequence: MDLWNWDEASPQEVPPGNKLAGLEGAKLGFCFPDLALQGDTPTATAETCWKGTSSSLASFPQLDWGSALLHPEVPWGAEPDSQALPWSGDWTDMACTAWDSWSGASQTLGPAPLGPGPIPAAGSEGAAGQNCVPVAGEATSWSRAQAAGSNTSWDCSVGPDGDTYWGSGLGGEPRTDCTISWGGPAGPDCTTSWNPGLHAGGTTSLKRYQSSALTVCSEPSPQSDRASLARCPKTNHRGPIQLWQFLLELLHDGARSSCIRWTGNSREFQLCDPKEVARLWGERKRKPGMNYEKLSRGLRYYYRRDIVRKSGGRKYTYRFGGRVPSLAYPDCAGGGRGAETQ
Particulars: protein: recombinant; tags: N-terminal GST; dsDNA, one strand shown. The procedure, abridged:
as §1

Test [8] addresses T5, ELF3 (Homo sapiens, UniProt P78545 1-371).
T5 sequence: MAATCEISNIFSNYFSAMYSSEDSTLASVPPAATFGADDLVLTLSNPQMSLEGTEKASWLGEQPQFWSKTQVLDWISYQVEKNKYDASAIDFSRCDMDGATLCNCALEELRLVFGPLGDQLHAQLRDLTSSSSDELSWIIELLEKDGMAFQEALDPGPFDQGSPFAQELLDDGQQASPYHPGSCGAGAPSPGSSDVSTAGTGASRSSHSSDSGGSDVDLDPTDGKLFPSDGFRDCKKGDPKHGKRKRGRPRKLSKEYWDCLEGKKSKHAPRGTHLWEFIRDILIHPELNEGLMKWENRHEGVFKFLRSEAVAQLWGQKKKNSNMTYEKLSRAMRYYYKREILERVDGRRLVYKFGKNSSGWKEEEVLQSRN
As to conditions: protein: recombinant; tags: N-terminal GST; dsDNA, one strand shown. In short, it runs like this: as §1

Test [9] deals with CRX (Homo sapiens, UniProt O43186 1-299). As to conditions: protein: recombinant; tags: N-terminal GST; dsDNA, one strand shown. The procedure, abridged: as §1
Test [10] addresses ETV1 (Homo sapiens, UniProt P50549 1-477). Particulars: protein: recombinant; tags: N-terminal GST; dsDNA, one strand shown. In short, it runs like this:
as §1

In test [11] the target is T6, ERF (Homo sapiens, UniProt P50548 1-548).
T6 sequence: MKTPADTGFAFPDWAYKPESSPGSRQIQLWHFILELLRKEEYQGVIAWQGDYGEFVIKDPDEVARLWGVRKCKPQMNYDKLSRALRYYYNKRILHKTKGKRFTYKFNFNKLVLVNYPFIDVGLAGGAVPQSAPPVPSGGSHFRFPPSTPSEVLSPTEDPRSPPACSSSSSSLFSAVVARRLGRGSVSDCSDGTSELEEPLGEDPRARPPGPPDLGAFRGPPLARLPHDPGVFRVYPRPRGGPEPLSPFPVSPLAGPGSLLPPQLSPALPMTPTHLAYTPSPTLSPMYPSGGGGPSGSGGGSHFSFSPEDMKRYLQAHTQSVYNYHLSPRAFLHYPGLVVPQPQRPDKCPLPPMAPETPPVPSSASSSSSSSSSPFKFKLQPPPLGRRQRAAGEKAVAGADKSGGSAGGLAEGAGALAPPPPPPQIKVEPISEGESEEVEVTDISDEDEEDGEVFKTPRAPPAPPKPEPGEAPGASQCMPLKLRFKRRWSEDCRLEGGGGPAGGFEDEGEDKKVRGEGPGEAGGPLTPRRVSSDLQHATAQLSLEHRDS
Particulars: protein: recombinant; tags: N-terminal GST; dsDNA, one strand shown. In short, it runs like this: as §1

Test [12] concerns the target T7, ETV3L (Homo sapiens, UniProt Q6ZN32 1-361).
T7 sequence: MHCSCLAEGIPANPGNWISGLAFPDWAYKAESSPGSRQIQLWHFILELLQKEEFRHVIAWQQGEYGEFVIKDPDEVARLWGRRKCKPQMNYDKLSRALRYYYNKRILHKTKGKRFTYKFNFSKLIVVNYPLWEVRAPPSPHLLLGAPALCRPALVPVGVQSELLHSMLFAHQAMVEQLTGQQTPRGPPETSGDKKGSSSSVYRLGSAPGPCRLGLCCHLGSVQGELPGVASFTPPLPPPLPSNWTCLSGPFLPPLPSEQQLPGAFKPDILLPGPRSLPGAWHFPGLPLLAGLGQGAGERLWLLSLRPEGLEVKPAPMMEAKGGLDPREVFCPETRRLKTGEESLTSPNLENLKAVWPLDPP
Particulars: protein: recombinant; tags: N-terminal GST; dsDNA, one strand shown. In short, it runs like this: as §1

The target of test [13] is T8, ETS2 (Homo sapiens, UniProt P15036 1-469).
T8 sequence: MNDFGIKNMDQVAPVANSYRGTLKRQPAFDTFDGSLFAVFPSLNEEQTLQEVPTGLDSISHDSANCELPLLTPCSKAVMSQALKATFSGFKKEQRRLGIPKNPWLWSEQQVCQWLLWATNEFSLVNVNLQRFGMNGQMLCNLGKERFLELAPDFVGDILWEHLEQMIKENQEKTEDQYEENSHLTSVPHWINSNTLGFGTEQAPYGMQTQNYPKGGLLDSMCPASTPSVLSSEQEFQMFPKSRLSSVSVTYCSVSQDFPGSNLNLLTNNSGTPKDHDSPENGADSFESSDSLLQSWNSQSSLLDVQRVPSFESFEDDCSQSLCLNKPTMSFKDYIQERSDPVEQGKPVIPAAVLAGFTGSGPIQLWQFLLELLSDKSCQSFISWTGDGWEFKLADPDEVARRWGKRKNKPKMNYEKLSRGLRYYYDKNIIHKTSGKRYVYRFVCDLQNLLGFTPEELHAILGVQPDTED
Particulars: protein: recombinant; tags: N-terminal GST; dsDNA, one strand shown. In short, it runs like this:
as §1

The target in test [14] is T9, SPDEF (Homo sapiens, UniProt O95238 1-335).
T9 sequence: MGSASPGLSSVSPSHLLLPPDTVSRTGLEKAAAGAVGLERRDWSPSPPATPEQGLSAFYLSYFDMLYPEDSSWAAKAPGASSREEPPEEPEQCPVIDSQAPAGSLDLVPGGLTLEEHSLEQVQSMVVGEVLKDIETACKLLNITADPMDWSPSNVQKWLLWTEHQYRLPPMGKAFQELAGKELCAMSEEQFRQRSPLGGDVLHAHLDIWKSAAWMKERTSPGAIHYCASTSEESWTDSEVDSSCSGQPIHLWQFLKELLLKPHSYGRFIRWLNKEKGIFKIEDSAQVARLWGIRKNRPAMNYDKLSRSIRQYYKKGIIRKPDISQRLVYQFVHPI
As to conditions: protein: recombinant; tags: N-terminal GST; dsDNA, one strand shown. In short, it runs like this: as §1

The target of test [15] is T10, ETV7 (Homo sapiens, UniProt Q9Y603 1-341).
T10 sequence: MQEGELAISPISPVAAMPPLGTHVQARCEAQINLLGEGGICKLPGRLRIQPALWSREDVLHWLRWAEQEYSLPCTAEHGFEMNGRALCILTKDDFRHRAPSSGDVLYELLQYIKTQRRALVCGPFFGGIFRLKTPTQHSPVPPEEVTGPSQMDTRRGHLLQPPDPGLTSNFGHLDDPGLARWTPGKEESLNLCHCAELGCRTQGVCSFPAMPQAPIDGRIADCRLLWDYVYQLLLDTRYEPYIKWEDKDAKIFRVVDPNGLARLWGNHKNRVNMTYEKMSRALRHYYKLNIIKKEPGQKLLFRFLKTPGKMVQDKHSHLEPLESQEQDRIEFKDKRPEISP
As to conditions: protein: recombinant; tags: N-terminal GST; dsDNA, one strand shown. In short, it runs like this: as §1

Test [16] concerns the target T11, ELF5 (Homo sapiens, UniProt Q9UKW6-2 1-255).
T11 sequence: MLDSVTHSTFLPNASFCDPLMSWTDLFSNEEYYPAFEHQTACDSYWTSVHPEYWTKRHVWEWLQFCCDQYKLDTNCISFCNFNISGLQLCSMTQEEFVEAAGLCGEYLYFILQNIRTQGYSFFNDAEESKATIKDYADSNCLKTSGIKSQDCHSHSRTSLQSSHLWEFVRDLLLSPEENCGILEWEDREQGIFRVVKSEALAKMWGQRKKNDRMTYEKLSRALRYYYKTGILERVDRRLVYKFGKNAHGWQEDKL
Particulars: protein: recombinant; tags: N-terminal GST; dsDNA, one strand shown. In short, it runs like this: as §1

Test [17] deals with T12, ETV3 (Homo sapiens, UniProt P41162-2 1-143).
T12 sequence: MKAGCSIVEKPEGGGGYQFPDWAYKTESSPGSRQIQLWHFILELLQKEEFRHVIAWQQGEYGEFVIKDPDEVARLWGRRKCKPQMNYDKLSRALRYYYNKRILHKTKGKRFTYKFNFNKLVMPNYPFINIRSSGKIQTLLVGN
Particulars: protein: recombinant; tags: N-terminal GST; dsDNA, one strand shown. In short, it runs like this: as §1

The target of test [18] is ETV6 (Homo sapiens, UniProt P41212 1-452). Particulars: protein: recombinant; tags: N-terminal GST; dsDNA, one strand shown. The procedure, abridged: as §1
Sequence of ETV6 (P41212 whole entry): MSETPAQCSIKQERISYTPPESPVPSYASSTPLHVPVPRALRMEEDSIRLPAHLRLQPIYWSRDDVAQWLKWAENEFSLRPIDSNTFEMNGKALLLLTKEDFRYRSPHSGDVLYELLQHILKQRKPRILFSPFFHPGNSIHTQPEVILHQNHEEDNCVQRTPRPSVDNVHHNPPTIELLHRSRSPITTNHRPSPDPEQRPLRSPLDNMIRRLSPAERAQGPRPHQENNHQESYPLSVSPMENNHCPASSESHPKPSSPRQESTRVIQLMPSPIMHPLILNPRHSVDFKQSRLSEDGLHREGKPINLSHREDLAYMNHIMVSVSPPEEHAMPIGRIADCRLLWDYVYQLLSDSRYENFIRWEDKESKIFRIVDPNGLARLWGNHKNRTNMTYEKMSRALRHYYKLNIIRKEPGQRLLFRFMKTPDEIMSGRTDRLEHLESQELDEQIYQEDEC

Sequence of HSF1 (Q00613 whole entry): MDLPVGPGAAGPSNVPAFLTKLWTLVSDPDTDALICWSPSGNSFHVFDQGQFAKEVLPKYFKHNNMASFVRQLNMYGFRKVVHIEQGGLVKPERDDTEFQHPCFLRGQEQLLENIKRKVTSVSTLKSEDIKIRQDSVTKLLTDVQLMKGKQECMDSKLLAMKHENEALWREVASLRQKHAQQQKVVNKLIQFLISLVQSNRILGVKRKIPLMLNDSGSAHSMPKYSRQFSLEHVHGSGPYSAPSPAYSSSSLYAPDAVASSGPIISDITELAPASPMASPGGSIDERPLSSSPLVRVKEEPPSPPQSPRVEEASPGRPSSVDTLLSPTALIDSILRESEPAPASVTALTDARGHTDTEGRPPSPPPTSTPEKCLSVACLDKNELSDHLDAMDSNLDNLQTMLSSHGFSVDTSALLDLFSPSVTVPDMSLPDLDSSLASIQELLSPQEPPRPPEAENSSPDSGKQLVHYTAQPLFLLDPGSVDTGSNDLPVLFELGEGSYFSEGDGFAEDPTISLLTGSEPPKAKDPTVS
Sequence of CRX (O43186 whole entry): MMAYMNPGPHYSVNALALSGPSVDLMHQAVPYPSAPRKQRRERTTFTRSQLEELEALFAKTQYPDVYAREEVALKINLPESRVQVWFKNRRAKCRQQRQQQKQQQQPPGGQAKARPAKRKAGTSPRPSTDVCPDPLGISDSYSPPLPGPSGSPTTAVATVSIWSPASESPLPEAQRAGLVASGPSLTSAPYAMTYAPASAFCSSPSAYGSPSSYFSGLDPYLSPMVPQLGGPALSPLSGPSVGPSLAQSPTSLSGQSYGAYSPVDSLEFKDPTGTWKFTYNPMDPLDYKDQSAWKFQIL
Sequence of ELF4 (Q99607 whole entry): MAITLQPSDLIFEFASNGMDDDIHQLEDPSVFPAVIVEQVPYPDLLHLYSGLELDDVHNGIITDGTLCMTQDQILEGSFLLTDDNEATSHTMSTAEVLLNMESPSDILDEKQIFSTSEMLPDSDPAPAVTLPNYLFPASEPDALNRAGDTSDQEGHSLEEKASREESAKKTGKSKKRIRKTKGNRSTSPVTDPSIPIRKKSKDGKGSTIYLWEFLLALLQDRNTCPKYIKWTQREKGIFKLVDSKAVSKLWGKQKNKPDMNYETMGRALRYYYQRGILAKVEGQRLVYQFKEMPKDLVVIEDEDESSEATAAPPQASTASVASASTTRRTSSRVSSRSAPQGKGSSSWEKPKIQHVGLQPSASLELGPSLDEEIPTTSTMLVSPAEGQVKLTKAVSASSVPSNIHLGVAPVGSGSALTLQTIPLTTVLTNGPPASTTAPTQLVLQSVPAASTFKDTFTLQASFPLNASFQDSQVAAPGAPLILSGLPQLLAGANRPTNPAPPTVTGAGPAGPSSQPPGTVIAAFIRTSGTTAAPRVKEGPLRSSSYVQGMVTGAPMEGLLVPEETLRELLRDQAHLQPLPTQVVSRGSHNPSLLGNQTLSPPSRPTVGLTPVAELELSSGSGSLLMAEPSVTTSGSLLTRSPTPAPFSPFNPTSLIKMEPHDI
Sequence of ETV1 (P50549 whole entry): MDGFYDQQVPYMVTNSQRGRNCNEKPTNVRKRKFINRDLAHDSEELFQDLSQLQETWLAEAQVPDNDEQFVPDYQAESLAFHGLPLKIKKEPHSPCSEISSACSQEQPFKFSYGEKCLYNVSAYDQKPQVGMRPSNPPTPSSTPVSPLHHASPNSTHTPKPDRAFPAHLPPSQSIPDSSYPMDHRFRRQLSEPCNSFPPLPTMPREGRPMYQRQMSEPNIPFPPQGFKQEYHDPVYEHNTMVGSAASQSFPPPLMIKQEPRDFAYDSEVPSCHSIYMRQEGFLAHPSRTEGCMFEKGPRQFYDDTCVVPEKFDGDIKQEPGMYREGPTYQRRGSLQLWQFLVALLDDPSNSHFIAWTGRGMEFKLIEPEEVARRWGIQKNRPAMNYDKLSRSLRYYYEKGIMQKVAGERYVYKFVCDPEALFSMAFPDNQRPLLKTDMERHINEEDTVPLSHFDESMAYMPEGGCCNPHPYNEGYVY
Sequence of ETV5 (P41161 whole entry): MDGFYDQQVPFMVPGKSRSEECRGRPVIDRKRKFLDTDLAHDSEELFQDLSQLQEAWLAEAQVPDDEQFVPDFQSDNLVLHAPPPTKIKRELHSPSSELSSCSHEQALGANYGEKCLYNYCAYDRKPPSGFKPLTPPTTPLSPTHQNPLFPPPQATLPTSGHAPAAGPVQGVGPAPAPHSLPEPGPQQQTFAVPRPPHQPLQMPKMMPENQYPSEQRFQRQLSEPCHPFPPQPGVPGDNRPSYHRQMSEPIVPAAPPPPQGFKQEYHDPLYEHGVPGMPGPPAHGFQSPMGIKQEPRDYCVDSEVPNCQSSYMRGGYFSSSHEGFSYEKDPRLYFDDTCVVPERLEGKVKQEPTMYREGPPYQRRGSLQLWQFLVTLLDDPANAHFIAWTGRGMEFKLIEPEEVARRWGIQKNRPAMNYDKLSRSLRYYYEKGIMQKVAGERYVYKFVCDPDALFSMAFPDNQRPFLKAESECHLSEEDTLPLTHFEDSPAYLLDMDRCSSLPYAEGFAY

Regarding TTGCAT, the binding signal is 1.35 fold enrichment (6-mer frequency, TF over GST control) in [1]; 1.39 fold enrichment (6-mer frequency, TF over GST control) in test [2]; 1.3 fold enrichment (6-mer frequency, TF over GST control) in test [3]; 1.59 fold enrichment (6-mer frequency, TF over GST control) in test [4]; 1.4 fold enrichment (6-mer frequency, TF over GST control) in test [5]; 1.31 fold enrichment (6-mer frequency, TF over GST control) in test [6]. In addition, the binding signal in test [7] is 1.53 fold enrichment (6-mer frequency, TF over GST control); in test [8], 1.38 fold enrichment (6-mer frequency, TF over GST control); in test [9] it was 1.33 fold enrichment (6-mer frequency, TF over GST control); in test [10] it was 1.5 fold enrichment (6-mer frequency, TF over GST control); in test [11], 1.37 fold enrichment (6-mer frequency, TF over GST control); in [12] it was 1.56 fold enrichment (6-mer frequency, TF over GST control). For the same sequence, the binding signal in [13] was 1.42 fold enrichment (6-mer frequency, TF over GST control); in [14], 1.51 fold enrichment (6-mer frequency, TF over GST control); in test [15], 1.35 fold enrichment (6-mer frequency, TF over GST control); in [16], 1.4 fold enrichment (6-mer frequency, TF over GST control); in test [17] it was 1.49 fold enrichment (6-mer frequency, TF over GST control); in test [18] it was 1.38 fold enrichment (6-mer frequency, TF over GST control).
